# According to PubChem BioAssay (Tox21):
# Results filed as inconclusive are left out. Active and inactive are the calls of the source. Calls follow the shape of the dose curve; as a rule, active = well fitted activation curve with a large enough effect in the repeat runs; inconclusive = weak or mixed curves; inactive = no such curve, though single readings can be large or run the other way.
# Target: Nuclear receptor subfamily 1 group I member 2 (Homo sapiens) (UniProt O75469)
# Test: Human pregnane X receptor (PXR) small molecule agonists, qHTS assay (AID 1346982); also: nearly all actives have a fitted effect of over 35% in size
# Conditions: PXR-Luc HepG2, CYP3A4 luciferase reporter, 24 h; series mostly up to 92.4 µM; activation: at the top concentration
# In short: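 Reporter HepG2 cells expressing PXR-Luc are cultured in charcoal-stripped FBS (5%), treated with compounds for 24 hr at 37 C, and assayed by ONE-Glo luminescence after 30 min at room temperature.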
# % is scaled to controls: 0 for no effect and ±100 for the full control effect; potency is read from the fitted curve at half-maximal effect.
# Sequence of Nuclear receptor subfamily 1 group I member 2 (Homo sapiens) (O75469 whole entry, looked up): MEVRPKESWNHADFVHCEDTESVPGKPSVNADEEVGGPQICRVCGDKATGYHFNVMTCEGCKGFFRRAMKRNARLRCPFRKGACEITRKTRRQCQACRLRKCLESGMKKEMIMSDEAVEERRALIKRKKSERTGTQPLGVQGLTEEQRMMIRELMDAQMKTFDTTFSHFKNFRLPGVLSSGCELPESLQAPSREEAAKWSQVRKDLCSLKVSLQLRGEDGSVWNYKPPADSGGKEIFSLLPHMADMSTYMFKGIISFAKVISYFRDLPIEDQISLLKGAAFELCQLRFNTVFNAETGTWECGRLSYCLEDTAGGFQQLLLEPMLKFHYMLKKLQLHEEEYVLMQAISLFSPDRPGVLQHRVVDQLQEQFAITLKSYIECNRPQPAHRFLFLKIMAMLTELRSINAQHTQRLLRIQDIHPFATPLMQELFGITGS
Structure (SMILES),activation,Potency
O=C(O)CCS,15.9% (inactive),
O=C1OC[C@H](Cc2cccc(O)c2)[C@H]1Cc1cccc(O)c1,20.1% [at 42.5 µM] (inactive),
FC(F)(F)C(F)(F)C(F)(F)C(F)(F)CCI,-6.71% [at 42.5 µM] (inactive),
CCCCCCCCCCCCCCCC(=O)OCC,-4.3% (inactive),
Nc1ccc(N=Nc2ccc(N)cc2)cc1,5.67% [at 42.5 µM] (inactive),
CC1C(C)(C)C2=C(C(=O)CCC2)C1(C)C (stereo not given),15.6% (inactive),
COC(=O)c1sccc1S(N)(=O)=O,-4.96% (inactive),
CCCCCCOC(=O)CCCCC,0.234% (inactive),
O=c1[nH][nH]c(=O)c2cc([N+](=O)[O-])ccc12,15.9% (inactive),
CCC(=O)OCc1ccc(OC)cc1,0.287% (inactive),
CNC1CCCN(c2c(F)cc3c(=O)c(C(=O)O)cn(C4CC4)c3c2OC)C1 (stereo not given),-5.34% [at 42.5 µM] (inactive),
Nc1ccc(S(=O)(=O)NCc2ccccc2)cc1,-11.1% [at 42.5 µM] (inactive),
CC(=O)N[C@@H](Cc1ccc(O)cc1)C(=O)O,-8.39% [at 42.5 µM] (inactive),
CC(C)(C)NCC(O)COc1cccc2c1C[C@H](O)[C@H](O)C2 (stereo not given in full),-3.48% [at 42.5 µM] (inactive),
CCC(Cl)CC(Cl)C(Cl)C(Cl)C(Cl)C(C)Cl (stereo not given),,1.19 µM (active)
CC(C)c1ccc(C#N)cc1,-5.15% (inactive),
CC1=CC[C@@]23C[C@@H]1C(C)(C)[C@@H]2CC[C@H]3C,12.5% (inactive),
Cc1cccc2sc(N)nc12,,55.1 µM (active)

Structure (SMILES),activation,Potency
CCN(CC)CC(=O)Nc1c(C)cccc1C(=O)OC,12.3% [at 42.5 µM] (inactive),
CN=C(N)NC(=O)Nc1c(C)cccc1C,2.24% [at 42.5 µM] (inactive),
CCCCCCCCCCCCCCN(C)C,8.78% [at 19 µM] (inactive),
C=CC(=O)NC(C)C,8.07% (inactive),
O=C(O)c1cccc(C[C@@H]2COc3ccc(OCc4nc5cc(F)ccc5s4)cc3[C@@H]2O)c1,6.29% (inactive),
O=C(O)CO,11% (inactive),
CCCCC[C@H](O)/C=C/[C@H]1[C@H](O)CC(=O)[C@@H]1C/C=C\CCCC(=O)O,7.4% [at 42.5 µM] (inactive),
Cc1ccc(N(CC2=NCCN2)c2cccc(O)c2)cc1,3.06% [at 42.5 µM] (inactive),
CC(C)C(=O)OCCOc1ccccc1,-16.8% (inactive),
O=C1CC[C@@H](C(=O)O)N1,-16% [at 42.5 µM] (inactive),
CCCCOCCOC(=O)c1cccnc1,-17% [at 42.5 µM] (inactive),
COC(=O)CC(C(C)=O)C(=O)OC (stereo not given),-9.97% (inactive),
CC(C)(O)c1coc(S(=O)(=O)NC(=O)Nc2c3c(cc4c2CCC4)CCC3)c1,-0.771% (inactive),
COC(CC(C)CCCC(C)(C)O)OC (stereo not given),14.8% (inactive),
CC(=O)Oc1cccc(O)c1,-7% [at 42.5 µM] (inactive),
CSCC[C@H](NC(=O)[C@H](Cc1c[nH]c2ccccc12)NC(=O)CCNC(=O)OC(C)(C)C)C(=O)N[C@@H](CC(=O)O)C(=O)N[C@@H](Cc1ccccc1)C(N)=O,0.179% [at 42.5 µM] (inactive),
Cc1cccc(C)c1NC(=O)c1cc(S(N)(=O)=O)c(Cl)cc1O,6.8% [at 42.5 µM] (inactive),
